Records with an inconclusive call do not appear. Where a call stands in place of a potency, no number is given. Activity calls are given as the source filed them. Calls come from the whole dose curve; as a rule, active = well fitted inhibition curve with a large enough effect; inconclusive = small, poorly fitted or top-dose-only effect, or effect the other way; inactive = flat fitted curve, though single readings scatter.
Assay: qHTS for Inhibitors of Plasmodium falciparum (CP250) proliferation (AID 504320)
Details: P. falciparum CP250 in erythrocytes, SYBR Green DNA, 72 h; series mostly up to 6.7 µM
Method in brief: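 Parasite growth measured as SYBR Green DNA fluorescence (ex 485, em 535 nm) after overnight lysis following 72 h culture at 37 °C, 0.3% parasitemia, 2.5% hematocrit. Values normalized against DMSO and 0.29 uM artemisinin controls, with plate-stack correction.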

SMILES | Potency
COC(=O)[C@@H]1C[C@@]23C(=NN=C(SC)C2Nc2ccccc23)N1C(C)=O (stereo partly specified) | inactive
COC(=O)c1ccc(CN2C(=O)C3(CC(C)=C[C@@H](C)O3)c3c(Br)cccc32)cc1 (stereo partly specified) | inactive
CCCCC1=CC2=C(c3ccco3)C(=O)C(C)(OC(=O)c3ccc(OC)cc3)C(=O)C2=CN1Cc1ccccc1 (stereo unspecified) | inactive
CC(C)OC(=O)CC(NC(=O)OC(C)(C)C)c1ccccc1 (stereo unspecified) | inactive
COC(=O)C1(C)C=C(Nc2ccc(OC)cc2)C(=O)N1c1ccc(OC)cc1 (stereo unspecified) | inactive
COC1=C[C@H](C(=O)NCc2ccccn2)[C@@]2(C)Cc3ccccc3[C@@H]2CC1=O | inactive
CCC(=O)C[C@@H](NC(=O)OC)c1ccccc1 | inactive
COC(=O)[C@H]1[C@H](CCc2ccccc2)NC(=O)N(Cc2ccccc2)[C@H]1C | inactive
C[C@H]1[C@H](N=[N+]=[N-])[C@H](O)CCO[C@@H]1c1ccccc1 | inactive
C=C1CN2C(=NC(c3ccccc3)C(C(=O)OC)=C2C)O1 (stereo unspecified) | inactive
C=CCOC(=O)[C@H](O)[C@@H](O)C(=O)OCC=C | inactive
C#CCN1C(=O)CC[C@@]23C1=NC(C(=O)OC)=C(C(=O)OC)[C@@H]2N(Cc1ccccc1)c1ccccc13 | inactive
COC(=O)C1=C(C(=O)OC)[C@@H]2Nc3ccccc3[C@@]23C[C@@H](C(=O)OC)N(C(=O)COCc2ccccc2)C3=N1 | inactive
Cc1ccc([S+](=O)([O-])N[C@@H]2COC(=O)CC=C[C@H](C)COC(=O)N[C@@H](C)C(=O)CC=C[C@H]2C)cc1 | inactive
CCN1C(=NCC(C)C)N[C@H](c2ccccc2)[C@H](C(=O)OC)[C@H]1C | inactive
C=CCOC(=O)N[C@@H](c1ccccc1)[C@@H](C)[N+](=O)[O-] | inactive
C=CCOC(=O)NC(c1ccc(F)c(F)c1)C(C(=O)CCl)C(=O)OC (stereo unspecified) | inactive
CCOC(=O)C1=CN(CCC=C(C)C)C(=O)N(C(C)=O)C1c1ccccc1 (stereo unspecified) | inactive
COC1=CC2C(=O)C(C1=O)C1c3ccccc3CC21 (stereo unspecified) | inactive
CCOC(=O)NN=C1C[C@@H](O)[C@@H](O)[C@@H]2[C@H]3C(=O)N(Cc4ccc5c(c4)OCO5)C(=O)[C@@H]3CC[C@H]12 | inactive
CCOC(=O)C1=C(CCl)NC(=O)N(C(C)=O)C1c1ccccc1 (stereo unspecified) | inactive
C#CCCCON=C1C[C@@H](O)[C@H](O)[C@H]2[C@@H]3C(=O)N(C[C@@H]4CCCO4)C(=O)[C@@H]3CC[C@@H]12 | inactive
CCN1C(=NCc2cc(OC)c(OC)c(OC)c2)NC(c2ccccc2)C(C(=O)OC)=C1C (stereo unspecified) | inactive
CC(C)=CCCC(C)=CCON=C1C[C@@H](O)[C@@H](O)[C@@H]2[C@H]3C(=O)N(C[C@@H]4CCCO4)C(=O)[C@@H]3CC[C@@H]12 | inactive
O=C(C=Cc1cccc([N+](=O)[O-])c1)c1ccccc1 | inactive
CC#CCN1C(=O)N(C)C(c2ccccc2)C(C(=O)OC)=C1C (stereo unspecified) | inactive
